The whole screen tested about 2,100 compounds, of which about 480 (23%) were called active. About 5% were inconclusive and are not listed.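 Rule for the calls: active = fitted curve reaches 40% activation at or below the top valid concentration, in every replicate test; inconclusive = replicate tests disagree on the call; inactive = the rest, including activity in the opposite direction.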 Not all results are given here. Results with a measured potency or affinity are listed apart.
assay: PGC1a acetylation increase, cellular AlphaLISA – cell-based, cherry-picked samples, set 6, dose response (AID 720513); details: U2OS PGC1a acetylation AlphaLISA, overnight, 0 = neutral, -100 = inhibitor control; series mostly up to 19.5 µM;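 note: cells made to overexpress flag tagged PGC1a plus GCN5 acetyltransferase by viral infection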

outcome, inactive:
CCOC(=O)CN1C(=N)N(c2nc(NC(C)C)nc(OC)n2)CC1=O
CC1CCc2sc(C(=O)Nc3nnc(SCc4ccc(F)cc4)s3)cc2C1 (stereo not drawn)
CCc1ccc(-c2cn3nc(-c4ccccc4)cnc3n2)cc1
COCC(=O)Nc1ccc2c(c1)OC[C@H](C)N(C(=O)c1ccccc1F)C[C@H](C)[C@H](OC)CN(C)C2=O
OC[C@@H]1[C@H](c2ccc(/C=C/c3ccccc3)cc2)[C@H]2CN(CCC(F)(F)F)CCCCN12
CCCCOc1ccc(CNC(=O)NS(=O)(=O)c2ccc(OCC(C)C)cc2)cc1
CC(C)C#Cc1ccc2c(c1)O[C@@H](CN(C)Cc1ccccc1)[C@@H](C)CN([C@@H](C)CO)S2(=O)=O
COc1ccc(-c2cc(C(=O)O)[nH]n2)cc1OC
COc1ccc(-c2nc3ccccc3c(=O)o2)cc1OC
O=C(Nc1ccc(N2CCN(Cc3ccccc3F)CC2)cc1)c1ccc([N+](=O)[O-])o1
Cc1ccc(C(=O)N2CCN(c3ncccn3)CC2)cc1
N#Cc1cc(Oc2cccc3cccnc23)c(-n2nnc3ccccc32)cc1C#N
O=C1CN(S(=O)(=O)Cc2ccccc2)C[C@@H]2[C@@H](c3ccc(C#Cc4cccc(F)c4)cc3)[C@@H](CO)N12
COC(=O)c1ccc(OC)c(OC2CCCC2)c1
N#Cc1ccc(-c2ccc([C@@H]3[C@H]4CNC[C@@H]3N4Cc3ccc4c(c3)OCO4)cc2)cc1
O=C(Cc1cccnc1)N1CC(=O)N2[C@H](CO)[C@@H](c3ccc(C#CC4CCCCC4)cc3)[C@H]2C1
CCN(CC)C1CC(=O)N(c2ccc(Br)cc2)C1=O (stereo not drawn)
COc1cccc(NC(=O)N2CCN(c3cccc(C)c3)C(C)C2)c1 (stereo not drawn)
COC(=O)c1cc(C(=O)N2CCN(c3cccc(Cl)c3)CC2)cc([N+](=O)[O-])c1
O=C(c1cc([N+](=O)[O-])ccc1N1CCCC1)N1CCCC1
COC(=O)[C@]1(Cc2ccccc2)N=C(c2ccc(OCCCO)cc2)O[C@@H]1c1ccccc1
O=C(c1cccc(Cl)c1)N1CCN(c2ccc(N3CCOCC3)nn2)CC1
CCN1C(C#N)=C(C#N)N=C(C)CC1(C)C
CC1(C(=O)Nc2cccc(C#N)c2)CCN1C(=O)CCc1ccccc1 (stereo not drawn)
O=C1C=CCCN1S(=O)(=O)/C=C/c1ccccc1
COc1cc(CN2C[C@@H]3N[C@H](C2)C3c2ccc(/C=C/c3ccccc3)cc2)cc(OC)c1 (stereo partly drawn)
CO[C@H]1CN(C)C(=O)c2ccc(NC(=O)Nc3ccccc3F)cc2OC[C@@H](C)NC[C@@H]1C
CC(=O)N(C1=C(N2CCOCC2)C(=O)c2ccccc2C1=O)c1ccc(C(=O)O)cc1
N#Cc1ccsc1NC(=O)CSc1nnc(NC2CC2)s1
Cc1cc(C)c(C#N)c(SCC(=O)Nc2nnc(-c3ccccc3)s2)n1
Cc1ccc2nc(C)cc(OCC(=O)O)c2c1
C[C@@H]1CN([C@H](C)CO)C(=O)c2cc(C#CC3CC3)cnc2O[C@H]1CN(C)C(=O)Nc1ccc(F)cc1
Cc1[nH]c2ccc(C(C)C)cc2c1CC(=O)O
O=C(Nc1ccc(CN2CCOCC2)cc1)c1ccc(F)cc1
CC(C)(C)c1ccc(C(=O)NCCN2CCOCC2)cc1
CC(C)(C)c1ccc(OCCSc2nc3ccccc3n2CC(=O)O)cc1
COc1ccc2c(c1)c1nc3ccccc3nc1n2CC(=O)OC(C)C
N=c1n(Cc2ccccc2)c2ccccc2n1CC(O)COc1ccc(Cl)cc1Cl (stereo not drawn)
Cc1nnc(SCC(=O)N2CCC(c3noc4ccc(F)cc34)CC2)s1
CS(=O)c1nc(-c2ccc(Br)cc2)cc(-c2ccccc2)c1C#N (stereo not drawn)
CN(C)CCCNc1cc(-c2ccccc2)nc2cc(-c3cccc(F)c3)nn12
C=CCn1c(C)cc(C(=O)Cn2ncc(Cl)c(Cl)c2=O)c1C
Cc1cc(C)c(S(=O)(=O)NCC2CCC(C(=O)NCc3ccc4c(c3)OCO4)CC2)c(C)c1 (stereo not drawn)
Cc1noc(C)c1S(=O)(=O)Nc1ccc2c(c1)C(=O)N([C@H](C)CO)C[C@@H](C)[C@H](CN(C)Cc1ccc(C(F)(F)F)cc1)O2
O=c1oc(-c2ccccc2)nc2sc3c(c12)CCC3
CCOC(=O)c1c2c(n(C)c1C)C(=O)C(=O)c1ccc(Br)cc1-2
CCOC(=O)c1c(C)n(C)c2cc(Br)c(O)c(O)c12
O=C(Nc1ccc2c(c1)OCO2)N[C@H]1CC[C@H](CCNC(=O)C2CCC2)O[C@@H]1CO
CCOC(=O)c1c(NC(=O)/C=C/C(=O)O)sc(C)c1-c1ccc(C(C)(C)C)cc1
CCOC(=O)c1c(NC(=O)c2c(Br)cnn2CC)sc(C)c1C
CN1CCc2c(sc3c2c(NCc2ccco2)nc2nnnn23)C1
O=C(Cc1cccc(NC(=O)C2CCCN(C(=O)c3ccccc3)C2)c1)Nc1cccc(C(=O)N2CCOCC2)c1 (stereo not drawn)
CCn1cnc2cc(NCc3ccc(N(C)C)cc3)ccc21
O=C(Cc1cccc(NC(=O)C2CCN(C(=O)c3ccccc3)CC2)c1)Nc1cccc(C(=O)N2CCCCC2)c1
COc1ccc(C(=O)Nc2cc(Cl)ccc2-n2cncn2)c(OC)c1OC
Cc1noc(/C=C/N(C)C)c1S(=O)(=O)N(C)CC(=O)NC1CCCCC1
CCC(=O)N1C[C@H](C)[C@H](OC)CN(C)C(=O)c2cc(NC(=O)c3cnccn3)ccc2OC[C@@H]1C
Cc1nc2ncnn2c(C)c1CCC(=O)N1CCN(c2ccccn2)CC1
O=C(c1ccccc1-c1ccccc1)N1CCN(c2ccccn2)CC1
COc1ccc2nc(N3CCCC(C(=O)NCCCN4CCN(C)CC4)C3)sc2c1 (stereo not drawn)
COc1ccc(CCNC(=O)C2CCN(C(=O)c3ccc(F)cc3)CC2)cc1OC
COc1cccc(CNC(=O)C(=O)NCCC2CCCCN2S(=O)(=O)c2ccc(C)cc2)c1 (stereo not drawn)
Cc1ccc(S(=O)(=O)N2CCCC2CNC(=O)c2ccc(F)c(F)c2)cc1 (stereo not drawn)

Source: PubChem BioAssay AID720513 (Broad Institute, 2013)
